Shown are actives, neighbours in structure and some others; about 1.6% of the full set was active somewhere.
Mito fusion yeast: inhibitors of mitochondrial division or activators of mitochondrial fusion | Potency, µM (series often up to 46.1 µM), inactives show at the highest dose growth rescue (activation), hits mostly activators | S. cerevisiae fusion-defective mutant growth rescue, CellTiterGlo 48 h | AID 485298 | 320,000 compounds, 0.23% hits; also: % of control where 0% means no effect; nearly all actives have a fitted effect of over 45% in size
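Read-out: ATP-based luminescence (CellTiterGlo, 10 min ambient) reporting growth of fusion-defective ts yeast after 48 hours at 37C on glycerol/ethanol YPEG medium in the presence of compound.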
FUS yeast rescue: FUS proteinopathy suppression in yeast | S. cerevisiae FUS-expressing, growth rescue, OD600, 24 h | Potency, µM (doses to about 76.6 µM), actives largely listed as activators | 390,000 compounds, 0.24% hits;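 also: plate controls were DMSO vehicle for no effect and reference control for full effect; nearly all actives have a fitted effect of over 55% in size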
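Quantitative HTS measuring growth restoration of FUS-toxic yeast. Galactose-induced cells (OD 0.005) were exposed 24hr at 30C to compounds at several concentrations, then absorbance at 600 nm was recorded.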
gsp antag: gsp mutant antagonism. gsp-mutant cells, cAMP HTRF, 30 min. Potency, µM (top dose mostly 76.9 µM), inactives show at the highest dose activity change, negative = inhibition, most hits filed as inhibitors. 340,000 compounds, 0.4% hits; calls by dose curve; cell line not stated here;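 also: intracellular cAMP measured with PDE inhibitor Ro 20-1724 present during compound exposure; % is scaled to controls: 0 for no effect and ±100 for the full control effect; nearly all actives have a fitted effect of over 65% in size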
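Cells, 2000/well, grown 16–24 h in DMEM 10% FBS with 0.5 mg/ml G418, then compounds plus […] (300 uM addition stock), 30 min at 37C. cAMP read by HTRF (cAMP-d2 and anti-cAMP antibody-K in lysis buffer) after 30 min RT.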
gsp ag: gsp mutant agonism | gsp mutant cells, cAMP HTRF, 30 min | AID 624287 | Potency, µM (titrated, usually from 76.9 µM), inactives show top-dose activation (cAMP increase), usual class: activators | 340,000 compounds, 0.13% hits; active = well fitted activation curve with a large enough effect; inconclusive = small, poorly fitted or top-dose-only effect, or another doubt; inactive = no such curve, though single readings can be large or run the other way; cell line not stated here;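 also: phosphodiesterase inhibitor Ro 20-1724 added with compounds to block cAMP breakdown; nearly all actives have a fitted effect of over 60% in size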
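Cells in DMEM/10% FBS with G418 were pretreated with compounds in DMSO plus […] (300 uM stock) for 30 min at 37C. cAMP was measured by HTRF (cAMP-d2 plus anti-cAMP antibody-K) after 30 min at room temperature.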
12-LOX inh: inhibitors of human 12S-lipoxygenase ALOX12 | purified 12hLO, xylenol orange hydroperoxide absorbance | P18054 | Potency, µM (doses to about 108 µM), for the others: top-dose activity change, negative = inhibition, hits mostly inhibitors | 580,000 compounds, 1.1% hits; also: % is scaled to controls: 0 for no effect and ±100 for the full control effect
Target sequence (P18054 whole entry, looked up): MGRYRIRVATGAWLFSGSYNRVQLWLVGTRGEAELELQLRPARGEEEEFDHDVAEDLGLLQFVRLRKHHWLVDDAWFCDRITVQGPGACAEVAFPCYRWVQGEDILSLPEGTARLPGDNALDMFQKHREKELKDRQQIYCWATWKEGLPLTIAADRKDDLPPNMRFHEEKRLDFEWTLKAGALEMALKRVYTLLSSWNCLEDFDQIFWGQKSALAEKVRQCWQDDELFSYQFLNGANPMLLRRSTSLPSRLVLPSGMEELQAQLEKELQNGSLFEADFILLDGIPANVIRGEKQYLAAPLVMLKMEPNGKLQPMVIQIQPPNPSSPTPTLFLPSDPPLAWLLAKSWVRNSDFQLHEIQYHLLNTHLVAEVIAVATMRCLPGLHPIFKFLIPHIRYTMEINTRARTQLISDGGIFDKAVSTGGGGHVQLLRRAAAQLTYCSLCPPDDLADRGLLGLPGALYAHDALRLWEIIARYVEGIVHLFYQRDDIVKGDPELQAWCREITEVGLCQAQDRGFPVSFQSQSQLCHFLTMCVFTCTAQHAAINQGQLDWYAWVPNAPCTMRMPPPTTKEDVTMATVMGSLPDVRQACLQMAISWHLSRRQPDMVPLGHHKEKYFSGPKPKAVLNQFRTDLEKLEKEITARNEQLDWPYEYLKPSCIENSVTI
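Purified human 12hLO at 150 nM in 25 mM Hepes, 0.01% Triton X-100, pH 7.0, preincubated 15 min at room temperature with compound. Reaction started with 40 uM arachidonic acid, 30 min at room temperature. Hydroperoxide measured by Fe-xylenol orange, 573/405 nm absorbance ratio.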
An asterisk follows results filed as active; i = inactive; ? = inconclusive; . = not tested or not shown; ! = not confirmed by another sample; [ ] = another dose, or the depositor's remark. Unless noted, calls follow the shape of the dose curve; as a rule, active = well fitted curve in the direction sought with a large enough effect; inconclusive = small, poorly fitted or top-dose-only effect, or another doubt; inactive = no such curve, though single readings can be large; an effect the other way counts as inactive or inconclusive. Potency is read from the fitted curve at half-maximal effect.

SMILES | Mito fusion yeast | FUS yeast rescue | gsp antag | gsp ag | 12-LOX inh
O=C(/C=C/c1cccnc1)c1cccc(O)c1 | -4% | i | . | 7%[15.4 µM] | 8.9µM*
Cc1cc(C)cc(NC(=S)NCc2ccc3[nH]c4c(c3c2)CCCC4)c1 | ? | ? | -11% | -36% | 40µM*
c1cncc(-c2cncnc2NC2CCNCC2)c1 | . | . | . | . | 7.9µM*
Cc1nc2ncnn2c(C)c1CCC(=O)Nc1cccc(S(=O)(=O)N2CCCC2)c1 | . | . | . | . | -20%
Cc1ccc(-c2nc3ccc(Br)cn3c2Cc2ccccc2)cc1 | . | i | . | . | ?
CCOc1ccc2c(c1)cc(C(=O)Nc1ccc(F)cc1F)n2C | . | . | . | . | 41%
CCCCCC(=O)N/N=C/c1ccc(C(C)C)cc1 | . | . | . | . | -3%
CC(=O)Oc1ccc(C(=O)Nc2ccccc2NC(=O)c2ccc(OC(C)=O)cc2)cc1 | -3% | i | 25µM* | -2% | -5%
Cc1ccc(C)c(OCc2nc3ccc(S(=O)(=O)Nc4c(C)n(C)n(-c5ccccc5)c4=O)cc3[nH]2)c1 | -3% | 35µM* | -15% | -37% | 8%
O=C(NCc1ccco1)c1cccnc1-c1nc2ccccc2s1 | -1% | . | -5% | -8% | ?
Cc1[nH]c(C)c(C(=O)/C=C/c2ccc([N+](=O)[O-])cc2)c1C | -10% | i | 4% | -30% | 32µM*
COc1ccccc1NC(=O)NOCc1ccccc1 | . | . | . | . | 49%
CC1CCN(C2=C(NS(=O)(=O)c3ccc(Cl)cc3)C(=O)c3ccccc3C2=O)CC1 | 16µM* | i | 1% | -22% | -6%
COc1ccccc1NC(=O)Cn1c(C)cc(=O)c2cccc(OC)c21 | -8% | i | 28µM* | 1%[15.4 µM] | 0%
CN=c1scc(-c2ccc(F)cc2)n1/N=C/c1ccc(O)c(O)c1 | ? | i | 4% | -5% | 45µM*
Cc1ccccc1C1C(C#N)=C2NC(=O)c3c(sc4c3CCCCC4)N2C2=C1C(=O)CC(C)(C)C2 (configuration not stated) | 2% | . | . | . | .
CCc1noc(-c2cccn3c(CNC(=O)Cc4ccccc4C)nnc23)n1 | . | . | . | . | 65%
N#Cc1ccc(-c2nc3ccc(Br)cn3c2Cc2ccccc2)cc1 | . | i | . | 32µM* | ?
CC1=NN(Cc2ccccc2)C(=O)C1C(c1ccc(Cl)cc1)C(C#N)C#N (configuration not stated) | -4% | . | 13% | -4% | 40µM*
COc1cc(C2C(C#N)=C(C)NC(C)=C2C#N)cc(OC)c1OC | 4% | i | 11% | 8.9µM* | -8%
O=C(Oc1ccc2c(=O)c(Oc3ccc4ccccc4c3)coc2c1)c1cccnc1 | 16µM* | i | -6% | -7%[15.4 µM] | -15%
CN(C)CCN1CCN(C2CN(Cc3cn(Cc4cccc(C(F)(F)F)c4)nn3)S(=O)(=O)C2)CC1 (configuration not stated) | . | i | . | . | ?
Oc1ccccc1-c1cc(-c2ccco2)[nH]n1 | 4% | i | -11% | -25% | 20µM*
CNC(=O)COC(=O)/C=C/c1cn(-c2ccccc2)nc1-c1ccc2c(c1)OCCO2 | ? | i | -5% | 2%[15.4 µM] | 1%
Cc1cccc(C(=O)NC(=S)NNC(=O)COc2c(C)cccc2C)c1 | 0% | i | -1% | 7% | 25µM*
SMILES | Mito fusion yeast | FUS yeast rescue | gsp antag | gsp ag | 12-LOX inh
COC(=O)C1=C(C)N(c2cccc(C)c2)C(=S)NC1c1ccc(C)s1 (configuration not stated) | . | . | . | . | 35µM*
N#Cc1ccc(/C=N/Nc2ccc(F)cc2)cc1 | . | . | . | . | 16µM*
O=C(Nc1cccnc1)Nc1ccccc1Cl | -2% | i | -9% | 4% | ?
COc1ccc2c(C)c(CC(=O)Nc3nnc(C(C)(C)C)s3)c(=O)oc2c1OC | . | . | . | . | -25%
O=C(Nc1ccc(S(=O)(=O)Nc2ncccn2)cc1)c1nn(Cc2ccccc2)c(=O)c2ccccc12 | 3% | i | ? | 3%[15.4 µM] | -12%
COc1ccc(C(C(=O)Nc2c(C)cccc2C)n2c(=O)c(-c3ccco3)nc3ccccc32)cc1 (configuration not stated) | . | i | . | . | ?
COc1ccc(C2CC(c3cccc(NS(C)(=O)=O)c3)=NN2C(=O)c2cccs2)cc1OC (configuration not stated) | . | . | . | . | -5%
O=C(c1ccc(N2CCN(C(=O)c3cccc(F)c3)CC2)cc1)c1cccc(F)c1 | 1% | i | 32µM* | 3% | 386%
COc1ccc(C(=O)Nc2ccc(NC(=O)c3cccs3)cn2)cc1 | -3% | i | -1% | 9% | ?
O=C(Sc1nnc(-c2ccccc2)o1)N1c2ccccc2Sc2ccccc21 | 4% | i | -1% | ? | 10µM*
N#CC1=C(S)N(c2ccccc2)C(c2ccc(-c3cc(Cl)ccc3Cl)o2)NC1=O (configuration not stated) | 6% | i | 4% | ? | ?
CCC[C@@H](NS(=O)(=O)c1ccc(C)cc1)C(=O)Oc1ccc2c3c(c(=O)oc2c1)CCC3 | -9% | i | 28µM* | ? | -9%
CCC(C)NC(=O)CN1C(=O)NC2(CCC(C)CC2)C1=O (configuration not stated) | . | . | . | . | 7%
Cc1cccc(NC(=S)NCCC(c2ccccc2)c2ccccc2)c1 | ? | . | -28% | 0% | 35µM*
O=c1c2ccccc2n(Cc2ccco2)n1[C@@H](Cc1ccccc1)Cn1cc(-c2ccc(-c3ccccc3)cc2)nn1 | . | 18µM* | . | . | .
CC(C)(C)C(=O)/C(C#N)=C\c1cccc(F)c1 | . | . | . | . | -25%
Cc1ccc(N2NC3(CCC(C)CC3)NC2=S)cc1 (configuration not stated) | . | . | . | . | 1.3µM*
Cc1oc(-c2nc(C#N)c(NCC3CCCO3)o2)cc1S(=O)(=O)N1CCCCCC1 (configuration not stated) | . | . | . | . | 78%
CCOc1ccc(/C=C/c2nc(C#N)c(NCCN(C)C)o2)cc1 | . | . | . | . | -1%
CNC(=S)N/N=C/c1cn(CCOc2ccccc2OC)c2ccccc12 | 19% | i | -2% | -30% | ?
O=C(C1CCCN(Cc2ccccc2F)C1)N1CCc2ccccc2C1 (configuration not stated) | -6% | i | 10% | -1%[15.4 µM] | 0%
O=C1COc2ccc(OCc3ccccc3)nc2CN1Cc1ccc(F)cc1 | . | . | . | . | -10%[176 µM]
CC(C(=O)Nc1ccc(F)cc1Cl)N1CCN(c2ccc(O)cc2)CC1 (configuration not stated) | . | . | . | . | 40µM*
O=C(CSc1nc(O)cc(=O)n1-c1ccccc1)Nc1ccc(Br)cn1 | 4% | 28µM* | 1% | ? | ?
CS(=O)(=O)N(CC(=O)Nc1ccc(S(=O)(=O)N2CCCCCC2)cc1)c1ccc(F)cc1 | . | . | . | . | -15%
O=C(O)c1ccccc1NC(=S)NC(=O)c1cccc2ccccc12 | 4% | i | -7% | -38% | 20µM*
CCc1nc2ccccc2n1CCCCOc1cccc(C)c1 | . | i | . | . | 40µM*
Cc1cccc2c(N=NC(=O)c3ccc(NS(=O)(=O)c4cccs4)cc3)c(O)[nH]c12 | -2% | i | 25µM* | -3% | 190%
O=C(Nc1ccccc1F)c1ncoc1-c1cccc(Cl)c1 | . | . | . | . | -9%

Compound activity deposited in PubChem BioAssay by National Center for Advancing Translational Sciences (NCATS).
